# Laboratory results reported in PubChem BioAssay AID504387 (National Center for Advancing Translational Sciences (NCATS), 2011).
# Activity calls are given as the source filed them. No rule for the calls is given here.
# Molecular target: Thyrotropin receptor (Homo sapiens) (UniProt P16473)
# Test: Concentration-response assay for antagonists of the thyroid stimulating hormone receptor: ELISA activity detection
# Settings: HEK293-TSHR, TSH-induced cAMP, ELISA chemiluminescence
# From the text: TSH is an alpha/beta heterodimeric glycoprotein hormone secreted from the anterior pituitary gland which belongs to the glycoprotein hormone family. The actions of TSH are mediated by a seven-transmembrane receptor, which upon TSH binding couples preferentially to the G-alpha (s) protein (Gs), resulting in activation of adenylate cyclase and increase in cyclic adenosine 3', 5' monophosphate (cAMP). The TSH receptor (THSR) is mainly expressed in thyroid follicular cells and regulates their growth and function. This cell based assay was conducted on a TSHR transfected HEK 293 cell line, measuring cAMP stimulation using antibody-based Homogeneous Time Resolved Fluorescence (HTRF). Our goal is to identify small molecules that will inhibit (antagonize) the thyroid-stimulating hormone receptor (TSHR), a member of the 7 transmembrane-spanning receptor (7TMR) family of cell surface receptors. TSHR-mediated hyperthyroidism is important in thyroid pathology. The development of small molecule antagonists of TSHR may lead to therapeutic approaches for TSHR-mediated hyperthyroidism caused by constitutively activating mutations or stimulating auto-antibodies associated with Graves' disease. Graves' disease is the leading cause of hyperthyroidism and is caused by autoantibodies that stimulate TSHR (TsAbs) causing thyroid growth and unregulated overproduction of thyroid hormones and existing treatments have liabilities (agranulocytosis). In addition, TSHRs are known to be expressed in multiple extrathyroidal tissues including bone, brain, kidney, testis, fat and cells of the immune system but the role of the TSHR in these tissues is not clear. Therefore, TSHR antagonists/inverse agonists could be used as probes of extrathyroidal TSHR function. Finally, TSHR inverse agonists, which are a subclass of antagonists that inhibit agonist-independent (or basal or constitutive) TSHR signaling, could be used to inhibit TSH-independent signaling in patients with recurrent or metastatic thyroid cancer who are receiving thyroid hormone to suppress TSH. A confirmatory assay of TSHR antagonists was conducted on a HEK 293 cell line stably expressing the TSHR, using an orthogonal detection technology to measure cAMP stimulation: an ELISA based cAMP competition assay using cAMP-Screen Direct System (Applied Biosystems, Foster City, CA).
# Transiently transfected HEK-EM 293 cells or cells stably expressing TSHRs were seeded into 96-well plates at a density of 7 x10^4 cells per well in DMEM containing 10% FBS. Cells were cultured for 24 h before incubation for 20 min in HBSS/10 mM HEPES (pH 7.4). To determine the effect of the compound on TSH induced TSHR activity, cells were incubated for 20 min with the compound in HBSS/HEPES without IBMX and subsequently for 40 min with bovine TSH (Sigma) and the compound in HBSS/HEPES supplemented with 1 mM IBMX at 37 C. The levels of cAMP in cells incubated in HBSS/HEPES without IBMX were subtracted in all experiments. After aspiration of the incubation medium, cells were lysed using lysis buffer of the cAMP-Screen Direct system (Applied Biosystems, Foster City, CA). The cAMP content of the cell lysate was determined using the method described in the manufacturer's protocol. The chemiluminescence signal was measured in a VICTOR3 V 1420 multilabel counter (PerkinElmer, Norwalk, CT). The potencies (EC50 and IC50) of the ligands were obtained from dose-response curves by data analysis with GraphPad Prism 4 for Windows.
# Thyrotropin receptor (Homo sapiens), sequence (P16473 whole entry, looked up): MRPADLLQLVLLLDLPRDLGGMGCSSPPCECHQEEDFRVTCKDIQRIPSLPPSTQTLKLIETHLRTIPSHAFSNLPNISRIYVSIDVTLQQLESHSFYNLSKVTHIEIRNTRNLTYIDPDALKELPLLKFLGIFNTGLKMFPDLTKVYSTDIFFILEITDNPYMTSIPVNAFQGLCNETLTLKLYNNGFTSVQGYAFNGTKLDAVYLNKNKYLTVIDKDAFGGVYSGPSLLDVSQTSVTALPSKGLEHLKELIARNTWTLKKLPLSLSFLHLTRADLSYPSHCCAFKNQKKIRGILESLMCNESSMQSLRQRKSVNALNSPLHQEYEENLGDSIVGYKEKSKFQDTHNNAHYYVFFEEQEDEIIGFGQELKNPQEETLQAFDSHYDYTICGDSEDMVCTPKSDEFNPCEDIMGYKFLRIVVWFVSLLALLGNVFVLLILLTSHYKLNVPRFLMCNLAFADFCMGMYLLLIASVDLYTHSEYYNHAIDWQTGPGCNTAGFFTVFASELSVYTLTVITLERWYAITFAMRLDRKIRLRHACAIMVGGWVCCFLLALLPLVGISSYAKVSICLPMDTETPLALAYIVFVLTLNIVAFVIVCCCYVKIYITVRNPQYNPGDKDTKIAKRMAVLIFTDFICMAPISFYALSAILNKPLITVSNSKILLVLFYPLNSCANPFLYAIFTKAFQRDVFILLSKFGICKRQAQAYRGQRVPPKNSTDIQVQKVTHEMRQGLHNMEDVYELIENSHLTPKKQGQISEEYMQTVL
Compound,IC50,outcome
Cc1cccc(C)c1OCc1cccc(C2Nc3ccccc3C(=O)N2Cc2ccco2)c1 (stereo unspecified),1900 nM (active),
CCc1cccc(CC)c1OCc1cc(C2Nc3ccccc3C(=O)N2Cc2ccco2)ccc1OC (stereo unspecified),22300 nM (active),
COc1ccc(C2Nc3ccccc3C(=O)N2Cc2ccccc2)cc1COc1c(C)cccc1C (stereo unspecified),,inactive
COc1ccc(C2Nc3ccccc3C(=O)N2Cc2ccccn2)cc1COc1c(C)cccc1C (stereo unspecified),,inactive
COc1ccc(C2Nc3ccccc3C(=O)N2Cc2cccnc2)cc1COc1c(C)cccc1C (stereo unspecified),3500 nM (active),
COc1ccc(C2Nc3ccccc3C(=O)N2Cc2ccco2)cc1COc1c(C)cc(NC(C)=O)cc1C (stereo unspecified),2300 nM (active),
COc1ccc(C2Nc3ccccc3C(=O)N2Cc2cccs2)cc1COc1c(C)cccc1C (stereo unspecified),1000 nM (active),
COc1ccc(C2Nc3cccc(O)c3C(=O)N2Cc2ccco2)cc1COc1c(C)cc(NC(C)=O)cc1C (stereo unspecified),,inactive
COc1ccc(C2Nc3ccccc3C(=O)N2Cc2ccco2)cc1COc1ccccc1C (stereo unspecified),,inactive
COc1ccc(C2Nc3ccccc3C(=O)N2Cc2ccc(C)o2)cc1COc1c(C)cccc1C (stereo unspecified),2300 nM (active),
COc1ccc(C2Nc3ccccc3C(=O)N2Cc2ccco2)cc1CSc1c(C)cccc1C (stereo unspecified),9900 nM (active),
